Our source for the outcome values is PubChem BioAssay AID720566 (Broad Institute, 2013).

Structures are written as SMILES. Results with a measured potency or affinity are listed apart. Active and inactive are the calls of the source.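 The calls were made as follows: active = in all runs, an absorbance decrease of 25% or more of the average positive control decrease; inconclusive = runs conflict, with both active and inactive results; inactive = all runs inactive, opposite-direction effects included.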

Sequence of Protein disulfide-isomerase A6 (Homo sapiens) (Q15084 whole entry, looked up): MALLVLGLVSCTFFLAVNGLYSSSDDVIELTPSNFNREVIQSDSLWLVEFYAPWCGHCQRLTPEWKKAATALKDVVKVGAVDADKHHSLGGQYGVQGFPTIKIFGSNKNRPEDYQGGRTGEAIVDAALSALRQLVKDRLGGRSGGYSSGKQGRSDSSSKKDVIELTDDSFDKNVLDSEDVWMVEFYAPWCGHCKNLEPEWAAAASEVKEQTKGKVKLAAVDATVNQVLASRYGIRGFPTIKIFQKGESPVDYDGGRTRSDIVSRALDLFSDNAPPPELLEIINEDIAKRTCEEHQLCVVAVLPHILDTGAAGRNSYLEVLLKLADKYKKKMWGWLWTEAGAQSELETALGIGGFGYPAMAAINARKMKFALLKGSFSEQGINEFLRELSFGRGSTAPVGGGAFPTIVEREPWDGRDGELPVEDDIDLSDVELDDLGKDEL

This experiment addresses Protein disulfide-isomerase A6 (Homo sapiens) (UniProt Q15084). As to the kind of experiment: inhibitors of ERp5-mediated insulin aggregation, dose response, biochemical, turbidity, absorbance 650 nm, cherry-picked samples (AID 720566).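 Also: negative values mean less insulin aggregation so ERp5 inhibition.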 Conditions: Recombinant ERp5 insulin aggregation; series mostly up to 35 µM.
For `C[C@@H]1CN([C@@H](C)CO)C(=O)c2cccc(NS(=O)(=O)c3ccc(F)cc3)c2O[C@H]1CN(C)S(=O)(=O)c1ccccc1`, the outcome was inactive. On to `COc1ccc(Cc2nnc(SCC(=O)NC3(C#N)CCCCC3)n2N)cc1`, for which the result was inactive. Regarding `CC(=O)Nc1ccc2c(c1)C(=O)N(C)[C@H]1CC[C@@H](CC(=O)NCC3CC3)O[C@H]1CO2`, the result was inactive. For `CCc1csc(CCNC(=O)C2CCC(=O)N(CCc3cccc(F)c3)C2)n1` (configuration not stated) the value was “inactive”. For `COc1ccc(S(=O)(=O)N(C)C[C@@H]2Oc3ccc(NC(=O)c4ccncc4)cc3C(=O)N([C@H](C)CO)C[C@@H]2C)cc1` the value was “inactive”. Regarding `Cc1cc(C(=O)Nc2cccc3c2O[C@@H](CN(C)S(=O)(=O)c2ccc(Cl)cc2)[C@@H](C)CN([C@@H](C)CO)C3=O)n(C)n1`, the result was inactive. The entry for `C[C@@H]1CN([C@@H](C)CO)C(=O)Cc2cc(NS(=O)(=O)c3cccs3)ccc2O[C@H]1CN(C)C(=O)Nc1ccc(C(F)(F)F)cc1` is “inactive”; for `COc1ccc2c3c([nH]c2c1)[C@H](CO)N(C(=O)C1CCOCC1)CC31CCN(Cc2nccs2)CC1` it is “inactive”. Turning to `CCC(=O)Nc1ccc2c(c1)OC[C@H](C)N(Cc1cccnc1)C[C@H](C)[C@H](OC)CN(C)C2=O`, the result was inactive. As to `O=C(C[C@@H]1C[C@H]2c3cc(NC(=O)Nc4ccccc4F)ccc3O[C@H]2[C@H](CO)O1)NCC(F)(F)F`, the result was inactive.

As to `C[C@H](CO)N1C[C@H](C)[C@@H](CN(C)S(=O)(=O)c2ccc(Oc3ccccc3)cc2)OCc2cnnn2CCCC1=O`, the result was inactive. The entry for `O=C(C[C@@H]1CC[C@@H]2[C@H](COC[C@@H](O)CN2S(=O)(=O)c2ccccc2)O1)NCCN1CCCC1` is “inactive”.
